# Laboratory results as given in PubChem BioAssay (Tox21).
# Results filed as inconclusive are left out. A call without a number means that no potency is given here. The source made the active and inactive calls. Calls follow the shape of the dose curve; as a rule, active = well fitted activation curve with a large enough effect in the signal ratio in the repeat runs (not every such curve was filed as active); inconclusive = weak or mixed curves, or effect the other way; inactive = flat fitted curve, though single readings scatter; the % refers to the signal ratio.
# Molecular target: Bile acid receptor (Homo sapiens) (UniProt Q96RI1)
# Test: qHTS assay to identify small molecule agonists of the farnesoid-X-receptor (FXR) signaling pathway (AID 743220)
# Settings: HEK293T FXR-UAS-bla, beta-lactamase FRET ratio, 16 h; series mostly up to 62.6 µM
# Excerpt: National Center for Advancing Translational Sciences [NCATS]
# NIH Chemical Genomics Center [NCGC]
# U.S. Environmental Protection Agency [EPA]
# National Institutes of Environmental Health Sciences [NIEHS]
# National Toxicology Program [NTP]
# U.S. Food and Drug Administration [FDA]
# The farnesoid-X-receptor (FXR), a nuclear hormone receptor, is highly expressed in liver, intestine, kidney and adrenal cortex. Natural ligands of FXR are the bile acids (Cholic acid, Chenodeoxy cholic acid etc). FXR is an important regulator of diverse metabolic pathways, including the bile acid homeostasis, lipid and glucose metabolisms. FXR regulates the expression of target genes by binding either as a monomer or as a heterodimer with the retinoid X receptor (RXR). Numerous studies have reported that FXR exerts protective function during cholestasis, diabetes, liver regeneration, and cancer. To identify compounds that activate FXR signaling, GeneBLAzer FXR-UAS-bla HEK 293T cell line (Invitrogen, Carlsbad, CA) containing a beta-lactamase reporter gene under the control of a UAS response element was used to screen the Tox21 10K compound library.
# Tox21 Assay Protocol Summary:
# FXR-bla cells were dispensed at 5000 cells/5uL/well in 1536-well black wall/clear bottom plates using a Multidrop Combi (Thermo Fisher Scientific, Waltham, MA) dispenser. After the assay plates were incubated at 37C and 5% CO2 for 5 h, 23 nL of compounds dissolved in DMSO, positive controls or DMSO only was transferred to the assay plate by a Pintool station (Kalypsys, San Diego, CA). The assay plates were incubated at 37C for 16 h. After 1 uL of LiveBLAzerTM B/G FRET substrate was added using a Bioraptr Flying Reagent Dispenser (FRD) workstation (Beckman Coulter, Indianapolis, IN), the plates were incubated at room temperature for 2 h, and fluorescence intensity was measured by an Envision plate reader (PerkinElmer, Shelton, CT).
# Potency is read from the fitted curve at half-maximal effect.
# Chain of Bile acid receptor (Homo sapiens) (Q96RI1 whole entry, looked up): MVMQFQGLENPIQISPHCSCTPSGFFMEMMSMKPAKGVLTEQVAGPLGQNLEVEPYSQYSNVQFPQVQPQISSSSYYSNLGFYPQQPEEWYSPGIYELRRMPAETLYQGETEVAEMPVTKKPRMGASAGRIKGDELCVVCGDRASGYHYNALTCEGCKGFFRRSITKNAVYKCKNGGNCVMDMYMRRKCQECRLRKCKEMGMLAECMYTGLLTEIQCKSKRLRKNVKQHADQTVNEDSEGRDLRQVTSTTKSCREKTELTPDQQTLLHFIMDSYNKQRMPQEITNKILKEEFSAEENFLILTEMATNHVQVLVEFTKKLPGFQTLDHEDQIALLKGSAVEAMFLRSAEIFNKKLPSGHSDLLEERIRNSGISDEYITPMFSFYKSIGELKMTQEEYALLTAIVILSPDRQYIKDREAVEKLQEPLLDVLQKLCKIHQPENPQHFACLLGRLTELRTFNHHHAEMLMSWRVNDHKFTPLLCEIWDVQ
row,SMILES,Potency
1,c1ccc(CCCc2ccncc2)cc1,49 µM (active)
2,CC(C)Cc1ccc(CC(=O)O)cc1,inactive
3,CC(=O)OCCC(C)CC(C)(C)C (stereo not given),inactive
4,O=C(CCS)OCC(COC(=O)CCS)(COC(=O)CCS)COC(=O)CCS,inactive
5,Cc1cc([N+](=O)[O-])ccc1N,inactive
6,CCC(=O)OCc1ccc(OC)cc1,inactive
7,O=c1[nH]c2cc(C(F)(F)F)c(N3CCOCC3)cc2n(CP(=O)(O)O)c1=O,inactive
8,CC(C)C(O)C(C)(C)CO (stereo not given),inactive
9,O[C@@H](CNC[C@H](O)[C@H]1CCc2cc(F)ccc2O1)[C@@H]1CCc2cc(F)ccc2O1,inactive
10,CCN(CC)C(=O)N1CCN(C)CC1,inactive
11,CO[C@@H]1[C@@H](OC)[C@H](C)[C@@](O)(CC(=O)O)O[C@H]1[C@H](C)[C@H]1O[C@@]2(CC[C@@](C)([C@H]3CC[C@@](C)([C@@H]4O[C@@H]([C@H]5O[C@](C)(O)[C@H](C)C[C@@H]5C)C[C@@H]4OC4C[C@H](OC)[C@@H](OC)[C@H](C)O4)O3)O2)C[C@H](O)[C@H]1C (stereo not given in full),inactive
12,CCCCCC,inactive
13,Oc1cccc2[nH]ccc12,inactive
14,CC(C)(C)C(O)/C=C/c1ccc2c(c1)OCO2 (stereo not given),inactive
15,CCN(Cc1cccc(S(=O)(=O)O)c1)c1ccc(C(=C2C=CC(=[N+](CC)Cc3cccc(S(=O)(=O)O)c3)C=C2)c2ccccc2S(=O)(=O)[O-])cc1,inactive
16,C=CC(=O)NC(C)C,inactive
17,CC(C)(C)CCCCCCOC(=O)c1ccccc1C(=O)OCCCCCCC(C)(C)C,inactive
18,CCCCCc1ccco1,inactive
19,O=P(O)(O)Oc1ccccc1,inactive
20,CC(C)(O)CCc1ccccc1,inactive

row,SMILES,Potency
1,CC(=O)NNC(C)=O,inactive
2,Cc1ccc2c(c1[N+](=O)[O-])C(=O)c1ccccc1C2=O,inactive
3,CCOC(=O)C(C)O (stereo not given),inactive
4,CSCC[C@H](NC(=O)[C@H](Cc1c[nH]c2ccccc12)NC(=O)CCNC(=O)OC(C)(C)C)C(=O)N[C@@H](CC(=O)O)C(=O)N[C@@H](Cc1ccccc1)C(N)=O,inactive
5,Cc1ccc(Cl)cc1N,inactive
6,O=C(O)/C=C/c1ccc(O)c(O)c1,inactive
7,COC(C)(C)OC,inactive
8,COc1ccc(/C=C/C(=O)c2ccc(OC)cc2OC)cc1,inactive
9,Cc1ccc(N(CC2=NCCN2)c2cccc(O)c2)cc1,inactive
10,O=[N+]([O-])c1ccc2ncccc2c1,inactive
11,CC(CO)(CO)C(=O)O,inactive
12,Cc1cccc(C)c1NC(=O)c1cc(S(N)(=O)=O)c(Cl)cc1O,inactive
13,CCC(C)(C)C(=O)O,inactive
14,CNC1CCCN(c2c(F)cc3c(=O)c(C(=O)O)cn(C4CC4)c3c2OC)C1 (stereo not given),inactive
15,O=C1NC(=O)c2cccc3cccc1c23,inactive
16,Cc1c(C2(c3cc(Br)c(O)c(Br)c3C)OS(=O)(=O)c3ccccc32)cc(Br)c(O)c1Br,inactive
17,Cc1cc(CCC(=O)OCCOCCOCCOC(=O)CCc2cc(C)c(O)c(C(C)(C)C)c2)cc(C(C)(C)C)c1O,inactive
18,COc1ccc(-c2cc(C(F)F)nn2-c2ccc(S(N)(=O)=O)cc2)cc1F,inactive
19,CC(=O)Oc1cccc(O)c1,inactive
20,C1CCCCC1,inactive
